Test results as given in PubChem BioAssay AID1851 (National Center for Advancing Translational Sciences (NCATS), 2009).
In all, about 16,000 compounds went through this assay and about 5,100 (32%) were called active. Not shown: some 25% with an inconclusive outcome. Calls follow the shape of the dose curve; as a rule, active = well fitted curve in the direction sought with a large enough effect; inconclusive = small, poorly fitted or top-dose-only effect, or effect the other way; inactive = no such curve, though single readings can be large or run the other way. The list shows a part of the results. Where a structure was tested more than once in an assay, its records may differ in their call.

target: Cytochrome P450 3A4 (Homo sapiens) (UniProt P08684); test: Cytochrome panel assay with activity outcomes; conditions: recombinant CYP, pro-luciferin dealkylation, luminescence, p450-cyp3a4; series mostly up to 57.1 µM; activity, negative = inhibition: at the top concentration
% is scaled to controls: 0 for no effect and ±100 for the full control effect.

Sequence of Cytochrome P450 3A4 (Homo sapiens) (P08684 whole entry, looked up): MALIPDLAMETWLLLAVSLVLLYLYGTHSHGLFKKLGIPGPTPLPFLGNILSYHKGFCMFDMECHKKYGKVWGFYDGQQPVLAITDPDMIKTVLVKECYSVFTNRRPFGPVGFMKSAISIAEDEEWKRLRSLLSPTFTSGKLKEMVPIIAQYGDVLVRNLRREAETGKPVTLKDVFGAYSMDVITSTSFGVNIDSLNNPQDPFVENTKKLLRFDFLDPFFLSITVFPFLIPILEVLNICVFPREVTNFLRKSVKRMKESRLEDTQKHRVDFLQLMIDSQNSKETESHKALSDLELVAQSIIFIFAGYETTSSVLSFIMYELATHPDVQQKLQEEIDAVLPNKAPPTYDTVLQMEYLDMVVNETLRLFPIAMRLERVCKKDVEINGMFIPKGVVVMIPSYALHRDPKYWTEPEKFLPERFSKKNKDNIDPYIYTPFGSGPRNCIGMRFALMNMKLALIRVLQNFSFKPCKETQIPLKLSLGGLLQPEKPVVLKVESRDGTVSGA

SMILES	activity, negative = inhibition	AC50
C[C@](N)(CCP(=O)(O)O)C(=O)O	-14.5% (inactive)	
C[C@@]12CC(=O)[C@H]3[C@@H](CCC4=CC(=O)CC[C@]43C)[C@H]1CCC2=O	-41.1% [at 25.6 µM] (inactive)	
O=C(Nc1cccc(F)c1)N1CC2(CCNCC2)C1	-2.67% (inactive)	
NCCc1ccc(O)cc1	-2.1% (inactive)	
O=C1CS[C@@H](c2ccccc2Cl)c2cc(Cl)ccc2N1	-14.7% (inactive)	
CCCN1CCO[C@@H]2c3cc(O)ccc3OC[C@H]21	-26% (inactive)	
CC[N+](CC)(CCCNC1=CC(=O)C(NCCC[N+](CC)(CC)Cc2ccccc2)=CC1=O)Cc1ccccc1	-14% (inactive)	
C[C@@H]1O[C@@H](O[C@H]2C[C@@H](O)[C@@]3(CO)[C@H]4[C@H](O)C[C@]5(C)[C@@H](C6=CC(=O)OC6)CC[C@]5(O)[C@H]4CC[C@@]3(O)C2)[C@@H](O)[C@H](O)[C@H]1O	10.6% [at 11.4 µM] (inactive)	
O=C(c1cc(=O)[nH]c2ccc(Br)cc12)N1CCC2(CC1)OCCO2	-17.8% (inactive)	
COC(=O)C1=CCCN(C)C1	inactive	
C=C1[C@@H]2CC[C@H]3[C@@]4(C)C[C@@H](O[C@@H]5O[C@H](CO)[C@H](OS(=O)(=O)O)[C@@H](OS(=O)(=O)O)[C@@H]5OC(=O)CC(C)C)C[C@@H](C(=O)O)[C@H]4CC[C@@]3(C2)[C@H]1O	-7.65% [at 25.6 µM] (inactive)	
O=P(c1ccccc1)(c1ccccc1)N1CC2(CC2)CC(O)(c2ccccc2)C1 (centres undefined)	1.88% (inactive)	
C[C@H](NC(C)(C)C)C(=O)c1cccc(Cl)c1	inactive	
NC(=O)COc1c(F)cc(SCCNS(=O)(=O)c2ccccc2)cc1F		12.6 µM (active)
C[C@H](OP(=O)(O)O)[C@H](N)C(=O)O	-9.79% [at 11.4 µM] (inactive)	
O=C(COc1ccc2ccccc2c1)N1CCN(CC2CC3C=CC2C3)CC1 (centres undefined)		12.6 µM (active)
Cc1cc(Cc2cc(C)c(N)cc2N)c(N)cc1N	-12.7% [at 11.4 µM] (inactive)	
O=C(Oc1ccccc1)N1CCC2(CCN(Cc3ccncc3)CC2)CC1		12.6 µM (active)
O=C(NC1CCCCC1)NC1CC2CCC(C1)N2Cc1nnnn1Cc1ccc2c(c1)OCO2 (centres undefined)		3.16 µM (active)
O=c1[nH]cnc2[nH]cc(CN3CCCCC3)c12	-10.7% [at 11.4 µM] (inactive)	
N[C@@H](CCCP(=O)(O)O)C(=O)O	-6.54% (inactive)	
c1ccc2c(c1)[I+]c1ccccc1-2		3.16 µM (active)
O=[N+]([O-])c1cc(-c2ccc([As](=O)(O)O)cc2)ccc1[As](=O)(O)O	9.09% [at 11.4 µM] (inactive)	
COc1cc(CNC(=O)CCCC/C=C\C(C)C)ccc1O		3.98 µM (active)

SMILES	activity, negative = inhibition	AC50
CCCN1CCC[C@H](c2cccc(C#N)c2)C1	-3.09% (inactive)	
Cc1nc(-c2ccc(-c3ccc(C(=O)N4CCc5cc6c(cc54)C4(CCN(C)CC4)CO6)cc3)c(C)c2)no1	-15.2% (inactive)	
N[C@H](Cn1ccc(=O)[nH]c1=O)C(=O)O	inactive	
CNC[C@H](O)c1ccc(O)cc1	-13% [at 25.6 µM] (inactive)	
NCCc1c[nH]c2ccc(OC(=O)C(=O)O)cc12	-35.7% [at 11.4 µM] (inactive)	
CCOC(=O)c1ncn2c1CN(C)C(=O)c1cc(F)ccc1-2	inactive	
CN1CCc2cc3c(cc2[C@@H]1[C@@H]1OC(=O)c2c1ccc1c2OCO1)OCO3		0.794 µM (active)
CN(C)CCC(=O)[C@@]1(O)CC[C@H]2[C@H]3CC=C4C[C@@H](O)CC[C@]4(C)[C@H]3CC[C@]21C	-0.253% [at 11.4 µM] (inactive)	
C[C@@]12C=CC(=O)C=C1CC[C@@H]1C2=CC[C@]2(C)[C@@H]1CC[C@H]2C(=O)CN1CCN(c2cc(N3CCCC3)nc(N3CCCC3)n2)CC1		3.16 µM (active)
Cc1cc[c]([Sb]2[O][C@H]([C@H](O)[C@H](O)C(=O)O)[C@@H](CO)[O]2)cc1	0.934% [at 11.4 µM] (inactive)	
CC(C)C[C@H](NP(=O)(O)O[C@@H]1O[C@@H](C)[C@@H](O)[C@@H](O)[C@H]1O)C(=O)N[C@@H](Cc1c[nH]c2ccccc12)C(=O)O	-8.92% (inactive)	
CN1CCN(c2ccc3ccccc3n2)CC1	inactive	
O=C1NCN(c2ccccc2)C12CCN(CCCOc1ccc(F)cc1)CC2	18.9% (inactive)	
CC(C)(C)C(=O)CP(=O)(O)O	-7.32% [at 11.4 µM] (inactive)	
c1csc(CN2CCC3(CCNCC3)CC2)n1	1.58% (inactive)	
c1ccc(CN2CCC3(CCNCC3)CC2)cc1	-7.57% (inactive)	
CN1C2CCC1CC(OC(=O)c1ccc(Cl)cc1)C2 (centres undefined)	0.0365% (inactive)	
C[C@]1(C(=O)O)[C@@H]2CC[C@@H](O2)[C@@]1(C)C(=O)O	-4.96% (inactive)	
O=[N+]([O-])c1ccc(S(=O)(=O)Cc2ccccc2)c([N+](=O)[O-])c1		0.316 µM (active)
CCN(CC)C1=NC(=[N+](CC)CC)c2ccccc21	21.8% (inactive)	
CN1C(=O)C(C2c3ccccc3C(=O)N2Cc2ccc([N+](=O)[O-])cc2)C(=O)N(C)C1=O (centres undefined)	-20.1% [at 11.4 µM] (inactive)	
Nc1ccccc1O.O.O=C(O)[C@H]1[O][Sb][O][C@H]1C(=O)O	-6.7% [at 11.4 µM] (inactive)	
COc1ccc(NC(=O)NC2CC3CCCC(C2)N3Cc2ccccc2)cc1 (centres undefined)	16.8% (inactive)	
C[C@]12CC[C@H]3c4ccc(O)cc4CC[C@@H]3[C@H]1CC[C@@H]2OP(=O)(O)O	0.528% [at 11.4 µM] (inactive)	

SMILES	activity, negative = inhibition	AC50
O=C(O)[C@H]1[C@H](C(=O)O)[C@H]2CC[C@@H]1O2	-5.34% (inactive)	
CCCn1c(C)c(C(=O)c2cccc3ccccc23)c2ccccc21	-13.7% (inactive)	
CC(Oc1ccc(-c2ccccc2)cc1)C(=O)O (centres undefined)	4.5% [at 11.4 µM] (inactive)	
O=C=Nc1ccc(Cc2ccc(N=C=O)cc2)cc1 (tested in a mixture with another compound)	6.47% [at 11.4 µM] (inactive)	
CN(N=O)C(=O)N[C@H]1[C@@H](O)[C@H](O)[C@H](CO)O[C@@H]1O	-4.4% [at 25.6 µM] (inactive)	
Cc1ccc(S(=O)(=O)NCC2CCC(C(=O)N3CCC4(CC3)OCCO4)CC2)cc1 (centres undefined)		15.8 µM (active)
O=P(O)(O)C(Cl)(Cl)P(=O)(O)O	7.29% (inactive)	
O=c1[nH]c(=O)n(CCc2ccc(F)cc2)c(O)c1C=NCCCN1CCOCC1		11.2 µM (active)
CNC[C@H](O)c1ccc(O)c(OC)c1	-5% [at 25.6 µM] (inactive)	
CC(O)(CS(=O)(=O)c1ccccc1)C(=O)Nc1cccc(C(F)(F)F)c1 (centres undefined)		4.47 µM (active)
CC[C@H]1CN2CC[C@@H]1C[C@H]2[C@@H](O)c1ccnc2ccc(OC)cc12	inactive	
O=C(O)/C=C\c1ccc[c]([Sb](=[O])([OH])[OH])c1	-2.48% [at 11.4 µM] (inactive)	
CC(C)(c1ccc(OC[C@@H]2CO2)cc1)c1ccc(OC[C@H]2CO2)cc1	-15.7% (inactive)	
COC(=O)N1CCC2(CCN(CC(C)C)CC2)CC1	-27.1% (inactive)	
N#Cc1ccc(CN2CC[C@@]3(CCCN(C(=O)Oc4ccccc4)C3)C2)cc1		7.94 µM (active)
CN(C(=O)Cc1ccc(Cl)c(Cl)c1)[C@@H](CN1CCCC1)c1cccc(OCC(=O)O)c1	-9.59% (inactive)	
Cn1c[n+](C)cc1C(O)c1ccccc1 (centres undefined)	1.92% [at 2.29 µM] (inactive)	
NC(N)=NCCN=C(N)N	0.983% [at 11.4 µM] (inactive)	
CC[C@@]1(O)C(=O)OCc2c1cc1n(c2=O)Cc2cc3ccccc3nc2-1		6.31 µM (active) and inactive
CC12CN3CC(C)(CN(C1)C31CCSCC1)C2=O	-2.74% (inactive)	
CC(C)[C@@H](C)/C=C\[C@@H](C)[C@@H]1CC[C@H]2C3=CC=C4C[C@@H](O)CC[C@]4(C)[C@H]3CC[C@]21C	10.4% [at 11.4 µM] (inactive)	
CC(C)NP(=O)(NC(C)C)OP(=O)(NC(C)C)NC(C)C	inactive	
Cc1ncsc1CCCl	6.86% (inactive)	
O=C(O)c1cc[c]([Hg][S]c2ncnc3nc[nH]c23)cc1	-15.7% [at 11.4 µM] (inactive)	

SMILES	activity, negative = inhibition	AC50
CC1(C)N=C(N)N=C(N)N1c1cccc(C(=O)Nc2ccc(S(=O)(=O)F)cc2)c1	17.5% [at 11.4 µM] (inactive)	
CC(=O)OCC1=C(C(=O)O)N2C(=O)[C@@H](N)[C@@H]2SC1	-8.51% [at 25.6 µM] (inactive)	
COc1ccc2c(c1)[C@]13CCCC[C@@H]1[C@H](C2)NCC3		15.8 µM (active)
O=C(Oc1ccccc1)N1CCC2(CCCN(C(c3ccccc3)c3ccccc3)C2)CC1	4.99% (inactive)	
COC(=O)C[C@](O)(CCCC(C)(C)O)C(=O)O[C@@H]1C(OC)=C[C@]23CCCN2CCc2cc4c(cc2[C@H]13)OCO4		12.6 µM (active)
C=C(CC1(CNP(=O)(c2ccccc2)c2ccccc2)CC1)c1ccccc1		3.98 µM (active)
COc1cc2c(cc1OC)[C@@]13CCN4C=C5CCO[C@H]6CC(=O)N2[C@@H]1[C@@H]6[C@H]5C[C@H]43	13.3% [at 11.4 µM] (inactive)	
COc1cc(OC)c(/C=C2/C(=O)Nc3ccccc32)c(OC)c1		2.51 µM (active)
Cc1nc2ccccc2cc1C[N+]12CN3CN(CN(C3)C1)C2	-6.46% [at 11.4 µM] (inactive)	
Nc1nc(N)c2nc(CNc3ccc(C(=O)N[C@H](CCC(=O)O)C(=O)O)cc3)cnc2n1	4.59% (inactive)	
CC(C(=O)c1c[nH]c2ccccc12)N1CCSCC1 (centres undefined)	-1.61% [at 2.29 µM] (inactive)	
CC1=NN(c2ccc(S(=O)(=O)O)cc2C)C(=[OH+])[C@H]1N=Nc1cc(S(=O)(=O)O)ccc1C(=O)O.O.[Cr]	12.6% [at 11.4 µM] (inactive)	
CN1CCC2(CC1)CCN(C(=O)Oc1ccccc1)CC2	-5.53% (inactive)	
C=CCN1C[C@H](C)N([C@H](c2ccc(C(=O)N(CC)CC)cc2)c2cccc(O)c2)C[C@H]1C		12.6 µM (active)
N#CCCCC[N+]12CN3CN(CN(C3)C1)C2	-1.78% [at 11.4 µM] (inactive)	
c1ccc(N2CCC3(CCNCC3)CC2)cc1	-14.2% (inactive)	
O=C1CN=C(c2cccs2)c2c(sc3c2CCCC3)N1		15.8 µM (active)
NS(=O)(=O)C[C-]1C=C[CH]([Sb-]([Cl])([Cl])([Cl])([Cl])[Cl])C=C1.c1ccncc1 (centres undefined)	7.76% [at 11.4 µM] (inactive)	
O=[N+]([O-])c1ccc(N2CCNCC2)cc1NCC1CCCO1 (centres undefined)	-16.8% (inactive)	
N/C(=N\N=C/c1ccc(-c2ccc(O)c(C(=O)O)c2)o1)N[N+](=O)[O-]	-39.2% (inactive)	
CC(C)[C@]1(O)[C@@H](OC(=O)c2ccc[nH]2)[C@]2(O)[C@@]3(C)C[C@@]4(O)O[C@@]5([C@H](O)[C@@H](C)CC[C@]35O)[C@]2(O)[C@]41C	-24.6% [at 11.4 µM] (inactive)	
CN(C(=O)Cc1ccc(Cl)c(Cl)c1)[C@H](CN1CCCC1)c1ccccc1		6.31 µM (active)
